BLM helicase inh-1 = inhibitors of human Bloom syndrome helicase BLM; P54132; recombinant BLM DNA unwinding, fluorescence dequenching; Potency, µM (series often up to 56.1 µM), for inactives: top-dose activity change, negative = inhibition, actives largely listed as inhibitors; hit rate 0.2% among 350,000;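 note: potency is the fitted concentration of half-maximal effect; plate controls were vehicle for no effect and no enzyme for full effect; nearly all actives have a fitted effect of over 35% in size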
FEN1 inh-1 = inhibitors of human flap endonuclease 1 | Potency, µM (doses to about 114 µM), without a hit: at the top dose activity change, negative = inhibition, usual class: inhibitors | hit rate 0.35% among 390,000 | Recombinant FEN1 flap cleavage, fluorescence, 15 min; note: potency is the fitted concentration of half-maximal effect; % is set by controls: 0 for no effect and ±100 for the full control effect; nearly all actives have a fitted effect of over 65% in size
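FEN1 at 10 nM preincubated with compounds 15 min at room temperature, then flap DNA substrate added at 50 nM final. Signal read at 0 and 15 min; concentration-response fitted with four-parameter Hill equation.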
RECQ1 inh = RECQ1 (human) helicase inhibition | P46063 | RECQ1 DNA unwinding, red fluorescence kinetic read | Potency, µM (highest dose often 57.3 µM), for inactives: at the top dose activity, negative = inhibition, hits mostly inhibitors | hit rate 0.54% among 240,000 | AID 2549;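 note: potency is the fitted concentration of half-maximal effect; plate controls were vehicle for no effect and no enzyme for full effect; nearly all actives have a fitted effect of over 30% in size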
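50 nM RECQ1T1 preincubated 15 min with compound in Tris pH 8.0 buffer with MgCl2, DTT, Tween-20 and 2.5 ug/ml poly(dI-dC); started with 200 nM TAMRA/BHQ-2 forked duplex and 2 mM ATP. Unwinding read as fluorescence (525/598 nm), two reads 2 h apart.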
PI5P4Ka inh = blocks human PI5P4K alpha kinase activity; PI5P4Kalpha enzyme, ADP-Glo luminescence, 60 min; active compounds read low; max response, %; hit rate 1.2% among 330,000; active = max response of -50% or lower; inconclusive = between -30% and -50%; inactive = -30% or higher; note: value at the top dose of about 77 µM; % is set by controls: 0 for no effect and ±100 for the full control effect
Target sequence (P48426 whole entry, looked up): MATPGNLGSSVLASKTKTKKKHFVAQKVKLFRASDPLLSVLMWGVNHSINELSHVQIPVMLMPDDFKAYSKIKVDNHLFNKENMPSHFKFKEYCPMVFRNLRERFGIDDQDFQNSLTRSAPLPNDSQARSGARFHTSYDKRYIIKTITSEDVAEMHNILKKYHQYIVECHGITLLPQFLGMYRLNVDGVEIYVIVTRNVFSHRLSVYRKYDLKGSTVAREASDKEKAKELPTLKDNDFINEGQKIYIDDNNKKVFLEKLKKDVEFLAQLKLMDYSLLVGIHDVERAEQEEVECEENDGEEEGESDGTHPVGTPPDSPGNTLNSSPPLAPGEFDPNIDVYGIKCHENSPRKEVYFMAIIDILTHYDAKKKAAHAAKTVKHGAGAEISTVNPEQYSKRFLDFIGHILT
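Luminescence from ADP-Glo served as readout of PI5P4Kalpha activity in a qHTS format. Reaction: enzyme, substrate, compound, ATP at 5 microM final, 60 min at RT.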
APE1 inh-1 = inhibitors of human APE1 endonuclease. P27695. recombinant APE1, TAMRA/BHQ-2 abasic DNA cleavage fluorescence. Potency, µM (doses to about 65.8 µM), for inactives: top-dose activity change, negative = inhibition, most hits filed as inhibitors. hit rate 0.35% among 350,000;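 note: potency is the fitted concentration of half-maximal effect; plate controls were vehicle for no effect and reference inhibitor for full effect; nearly all actives have a fitted effect of over 55% in size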
Target sequence (P27695 whole entry, looked up): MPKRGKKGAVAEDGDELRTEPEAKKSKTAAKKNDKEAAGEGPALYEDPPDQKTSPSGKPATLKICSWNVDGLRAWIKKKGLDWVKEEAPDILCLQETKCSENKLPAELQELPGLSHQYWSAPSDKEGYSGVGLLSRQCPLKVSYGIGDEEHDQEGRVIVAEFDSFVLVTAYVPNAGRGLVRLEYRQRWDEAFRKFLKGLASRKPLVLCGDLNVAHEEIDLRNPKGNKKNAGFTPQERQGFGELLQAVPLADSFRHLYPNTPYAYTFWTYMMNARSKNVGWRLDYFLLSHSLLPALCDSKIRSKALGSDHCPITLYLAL
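Incision of a quenched TAMRA/BHQ-2 THF abasic-site duplex (50 nM) by 0.75 nM APE1, after 15 min compound preincubation, measured as fluorescence increase over three 60 s reads. Values normalized to buffer, DMSO and NSC13755 control wells.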
WRN helicase inh-1 = blocks human WRN helicase; WRN helicase unwinding, fluorescent forked duplex, kinetic; hit rate 0.46% among 360,000; Potency, µM (titrated, usually from 114 µM), without a hit: at the top dose activity change, negative = inhibition, hits mostly inhibitors; note: potency is the fitted concentration of half-maximal effect; % is set by controls: 0 for no effect and ±100 for the full control effect; nearly all actives have a fitted effect of over 55% in size
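Kinetic red-fluorescence monitoring (525/598 nm) tracks WRN helicase activity after 100 nM fluorophore-quencher forked duplex and 2 mM ATP are added to 20 nM enzyme pretreated 15 min at room temperature with compound.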
APE1 dye cs = displaces fluorescent dye from DNA, flagging APE1 artifacts; shares compounds with APE1 inh-1; DNA fluorescent dye displacement counterscreen, fluorescence; Potency, µM (top dose mostly 28.5 µM), for inactives: top-dose activity change, negative = inhibition, hits mostly inhibitors; hit rate 7% among 480;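 note: loss of thiazole orange fluorescence as the dye is displaced from duplex DNA; potency is the fitted concentration of half-maximal effect; 0% = ThO with dsDNA and no compound and -100% = ThO without dsDNA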
Endo IV inh = Endo IV (E. coli) inhibition counter-screen | shares compounds with APE1 inh-1 | AID 2565 | Potency, µM (top dose mostly 27.1 µM), for inactives: at the top dose activity change, negative = inhibition, usual class: inhibitors | hit rate 4% among 560 | E. coli Endo IV, fluorogenic AP-site DNA cleavage;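 note: potency is the fitted concentration of half-maximal effect; plate controls were uninhibited enzyme wells for no effect and no enzyme buffer wells for full effect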
APE1 inh-2 = confirmation of inhibitors of human APE1 endonuclease. Potency, µM (doses to about 57.1 µM), inactives show at the highest dose activity change, negative = inhibition, most hits filed as inhibitors. shares compounds with APE1 inh-1. hit rate 44% among 750. AID 2572. purified APE1, fluorogenic abasic-site DNA cleavage; note: potency is the fitted concentration of half-maximal effect; % is set by controls: 0 for no effect and ±100 for the full control effect; nearly all actives have a fitted effect of over 30% in size
APE1 FP inh = displaces DNA from human APE1 in FP assay; shares compounds with APE1 inh-1; APE1 binding to TAMRA-labelled double-stranded DNA, fluorescence polarization displacement; Potency, µM (titrated, usually from 28.5 µM), without a hit: top-dose activity, negative = inhibition, most hits filed as inhibitors; hit rate 7% among 480; note: potency is the fitted concentration of half-maximal effect; % is set by controls: 0 for no effect and ±100 for the full control effect
BLM inh = confirmation of inhibitors of human Bloom syndrome helicase BLM | shares compounds with BLM helicase inh-1 | BLM DNA unwinding, fluorescence quenching, biochemical | Potency, µM, without a hit: max response, negative = inhibition, hits mostly inhibitors | hit rate 40% among 220 | AID 2585;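 note: strand separation dequenches TAMRA so unwinding raises red fluorescence; potency is the fitted concentration of half-maximal effect; series mostly up to about 69 µM; % is set by controls: 0 for no effect and ±100 for the full control effect; nearly all actives have a fitted effect of over 45% in size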
RECQ1 inh conf = confirmation of human RECQ1 helicase inhibitors; hit rate 28% among 610; RECQ1 helicase DNA unwinding, fluorescence; shares compounds with RECQ1 inh; Potency, µM (titrated, usually from 229 µM), for the others: at the top dose activity change, negative = inhibition, hits mostly inhibitors; note: potency is the fitted concentration of half-maximal effect; % is set by controls: 0 for no effect and ±100 for the full control effect; nearly all actives have a fitted effect of over 45% in size
RECQ1 ADP FP = displaces ADP in a fluorescence polarization counter-screen for RECQ1 hits; shares compounds with RECQ1 inh; ADP fluorescence polarization displacement counterscreen; Potency, µM (titrated, usually from 228 µM), inactives show at the highest dose activity change, negative = inhibition, most hits filed as inhibitors; hit rate 27% among 530; note: potency is the fitted concentration of half-maximal effect; % is set by controls: 0 for no effect and ±100 for the full control effect; nearly all actives have a fitted effect of over 45% in size
FEN1 inh-2 = confirmation of human FEN1 inhibitors; shares compounds with FEN1 inh-1; FEN1 flap cleavage, TAMRA/BHQ2 fluorogenic DNA substrate; Potency, µM, hits mostly inhibitors; hit rate 79% among 880; AID 720498; note: potency is the fitted concentration of half-maximal effect; nearly all actives have a fitted effect of over 60% in size
WRN helicase inh-2 = WRN helicase inhibition, cherry-pick retest; Potency, µM (titrated, usually from 57.1 µM), for inactives: at the highest dose activity, negative = inhibition, actives largely listed as inhibitors; WRN helicase DNA unwinding, fluorescence kinetic; shares compounds with WRN helicase inh-1; hit rate 63% among 610; note: potency is the fitted concentration of half-maximal effect; nearly all actives have a fitted effect of over 65% in size
TO displacement = DNA binding via thiazole orange displacement | shares compounds with WRN helicase inh-1 | thiazole orange DNA binding displacement, fluorescence | Potency, µM (highest dose often 57.1 µM), for inactives: top-dose activity change, negative = inhibition, actives largely listed as inhibitors | hit rate 10% among 610 | AID 720499;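 note: drop in dye fluorescence marks compound binding to DNA; potency is the fitted concentration of half-maximal effect; % is set by controls: 0 for no effect and ±100 for the full control effect; nearly all actives have a fitted effect of over 60% in size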
BLM helicase inh-2 = blocks human BLM helicase in WRN counterscreen; shares compounds with WRN helicase inh-1; Recombinant BLM helicase DNA unwinding, red fluorescence; Potency, µM (top dose mostly 57.1 µM), without a hit: top-dose activity change, negative = inhibition, actives largely listed as inhibitors; hit rate 60% among 610; AID 720503; note: potency is the fitted concentration of half-maximal effect; nearly all actives have a fitted effect of over 60% in size
Active calls of the source: *; i = inactive; ? = inconclusive; / = no result given; ! = not confirmed by another sample; [ ] = remark or other dose. Shown are actives, neighbours in structure and some others; about 1.5% of the full set was active somewhere. Unless noted, calls come from the whole dose curve; as a rule, active = well fitted curve in the direction sought with a large enough effect; inconclusive = small, poorly fitted or top-dose-only effect, or another doubt; inactive = no such curve, though single readings can be large; an effect the other way counts as inactive or inconclusive.

SMILES	BLM helicase inh-1	FEN1 inh-1	RECQ1 inh	PI5P4Ka inh	APE1 inh-1	WRN helicase inh-1	Endo IV inh	APE1 inh-2	others
CCOC(=O)c1c(NC(=O)c2c(N)n(CCCOC)c3nc4ccccc4nc23)sc2c1CCCC2	4µM*	3%	-6%	/	2%	-4%	/	/	BLM inh=-11%
Cc1cccn2c(=O)cc(COc3cccc(NC(=O)COc4ccc(F)cc4)c3)nc12	14µM*	-10%	/	/	/	/	/	/	BLM inh=?
CC(C)OCCCNC(=O)c1c(N)n(CC2CCCO2)c2nc3ccccc3nc12 (configuration not stated)	5µM*	-11%	-12%	/	-7%	-21%[57.1 µM]	/	/	BLM inh=-11%
C[S@@](=O)CCCCN=C=S	0%	/	5%	/	?	/	/	/
CO/N=C(\C(=O)N[C@@H]1C(=O)N2C(C(=O)O)=C(CSc3nc(=O)c(O)nn3C)CSC12)c1csc(N)n1 (some centres not stated)	/	/	?	/	10µM*	/	-15%[57.1 µM]	2.2µM*
O=C(N/N=C/c1c(O)n(CCc2ccc(F)cc2)c(=O)[nH]c1=O)c1ccccc1	-1%	13%	-1%	-25	0%	4%	/	/
C=C(C)C#N	/	/	-1%	/	-3%	/	/	/
COc1cc2c(c(OC)c1OC)-c1ccc(OC)c(=O)cc1[C@H](NC(C)=O)CC2	2%	/	-2%	/	-3%	/	/	/
Cc1ccc2cc3c(ccc4ccccc43)c3c2c1CC3	/	/	i	/	6%	/	/	/
O=C1C=CC(=O)c2c(O)cccc21	5.6µM*	/	4.5µM*	/	0.32µM*	/	-29%[57.1 µM]	?	RECQ1 inh conf=7.9µM*;RECQ1 ADP FP=?
CC(N)C(O)c1ccc(O)c(O)c1 (configuration not stated)	3%	/	7.1µM*!	/	1.4µM*!	/	36%[57.1 µM]	-2%	APE1 dye cs=-5%[57.1 µM];APE1 FP inh=0%[57.1 µM];RECQ1 inh conf=?;RECQ1 ADP FP=14µM*
NCCc1cc(O)c(O)cc1O	?	25µM*	8.9µM*	-76*	0.4µM*	?	-14%[57.1 µM]	?	APE1 dye cs=?;APE1 FP inh=28µM*!;RECQ1 inh conf=126µM*;RECQ1 ADP FP=100µM*;FEN1 inh-2=?
Cc1nccc2c1[nH]c1ccc(Br)cc12	/	?	/	29	-5%	-10%	/	/
COc1ccc(CN2C(=O)NC(=O)/C(=C\c3ccco3)C2=O)cc1	?	28µM*	?	-77*	22µM*	22µM*	2%	14µM*	APE1 dye cs=?;APE1 FP inh=-8%;FEN1 inh-2=76*;WRN helicase inh-2=19µM*;TO displacement=-14%;BLM helicase inh-2=8.6µM*
COC(=O)C1=Nc2ccccc2/C1=C\c1c(O)n(-c2ccc(OC)cc2)c(=O)[nH]c1=O	-2%	-14%	-19%	/	-4%	?	/	/
C1=NCCc2c1[nH]c1ccccc21	/	-3%	/	1	/	-6%	/	/
Clc1ccc(C(c2ccccc2Cl)C(Cl)(Cl)Cl)cc1 (configuration not stated)	/	/	-17%	/	12%	/	/	/
Cc1cn([C@H]2C[C@H](O)[C@@H](CO)O2)c(=O)[nH]c1=O	0%	/	-2%	/	?	/	/	/
C#CCO	/	/	-8%	/	5%	/	/	/
COc1ccc(NC(=O)N2CCC3(CC2)CCN(C(=O)Oc2ccccc2)CC3)cc1	-4%	/	-4%	/	-2%	/	/	/
Cn1c(O)c(/C=C2\C=c3ccccc3=NC2=O)c(=O)n(C)c1=O	-11%	0%	/	-8	19%	5%	/	/
O=c1c(O)c(-c2ccc(O)c(O)c2)oc2c(O)c(O)cc(O)c12	-11%	/	i	/	?	/	-11%[57.1 µM]	0.5µM*
CC1=NCCc2c1[nH]c1cc(O)ccc21	40µM*!	?	?	-3	?	-28%	/	/	BLM inh=-2%
Oc1ccccc1O	/	-4%	16µM*!	-4	28µM*!	1%[11.6 µM]	13%[57.1 µM]	-15%
CN(C)C(=O)Cl	/	/	-3%	/	0%	/	/	/
NC(Cc1cc(O)c(O)cc1O)C(=O)O (configuration not stated)	/	3.2µM*	0.63µM*	/	0.11µM*	/	-17%[57.1 µM]	0.79µM*	RECQ1 inh conf=45µM*;RECQ1 ADP FP=20µM*
Cc1cccc(OCCn2cccc2/C=C2/C(=O)NC(=O)N(Cc3ccco3)C2=O)c1	25µM*	-33%	8.9µM*	-57*	7.9µM*	?	5%	13µM*	APE1 dye cs=0%;APE1 FP inh=?;RECQ1 inh conf=?;RECQ1 ADP FP=-3%[91.9 µM]
Clc1cnc(Oc2ccc(Oc3ncc(Cl)cc3Cl)cc2)c(Cl)c1	-2%	-5%	-7%	/	-8%	-11%	-1%[57.1 µM]	-11%
CNC(=O)Oc1ccc2c(c1)C1(C)CCN(C)C1N2C (configuration not stated)	2%	/	-1%	/	14%	/	/	/

Assay outcomes: PubChem, National Center for Advancing Translational Sciences (NCATS)
